We go through 51 molecules from ChEMBL document CHEMBL4513216, “Probing the Open Global Health Chemical Diversity Library for Multistage-Active Starting Points for Next-Generation Antimalarials” (ACS Infect Dis, 2020).

Out of some 68,000 compounds screened, about 2,700 (4%) showed an effect of 50% or more. The sample as a whole holds a higher share of strong results than the screen did.

This assay deals with Plasmodium berghei. Description: Screen against P. berghei liver stage (PbLuc), transformed with Luciferase, at 2uM. It counts as functional, HepG2. The note with it: tested at 2 uM.
In the case of `Cc1nn(C)c2ncnc(N3CCCC(OCc4ccccn4)C3)c12` (stereo unspecified), the INHIBITION is given as 10.23%. In the case of `Cc1cc(C(=O)N(C)Cc2cccs2)nc(N2CCCC2)n1`, the INHIBITION is reported as 50.9%. With `Cc1noc(C2CCN(C(=O)c3ccc(C(F)(F)F)nc3)CC2)n1`, the INHIBITION is listed as 5.05%. For the molecule `O=C(C1CCS(=O)(=O)CC1)N1CCC(Cc2ccc(F)cc2)CC1`, the INHIBITION is given as 9.75%. Under `CSc1ccc(NC(=O)COCc2ccccc2)nc1` stands 12.43%. Under `CCS(=O)(=O)N1CCc2ccc(NC(=O)Nc3ccccc3)cc21` stands 20.38%. For the molecule `O=C(C1CCOCC1)N1C[C@@H]2CC[C@H]1CN(Cc1ccncc1)C2`, the INHIBITION worked out at -21.32%. Under `N#Cc1cc2n(n1)CCN(C(=O)CCc1c[nH]c3ccccc13)C2` stands 76.29%. As for `CC(C)(CN1CCC(Cc2ccc(C(=O)O)cc2)C1)N1CCOCC1` (stereo unspecified), the INHIBITION was determined as 52.01%. In the case of `c1ccc(-c2nc(CCNC3CCOC4(CCOCC4)C3)no2)cc1` (stereo unspecified), the INHIBITION was 58.53%. Turning to `CC(C)COC1CCN(C(=O)c2ccc(C(F)(F)F)[nH]c2=O)CC1`, the INHIBITION was -24.73%.

As to `CCc1c(C)noc1-c1cnc(NC2CC2)nc1-c1cnc(C)cn1`, the INHIBITION was 26.93%. On to `Cc1ccc(CNC2CCCN(Cc3noc(C4CC4)n3)C2)s1` (stereo unspecified), for which the INHIBITION was 54.29%. Consider `O=C(c1cnc(-c2cccs2)s1)N1CCCN2CCCC2C1` (stereo unspecified), for which the INHIBITION came to -38.96%. As to `COC(=O)C1CN(CC(=O)Nc2cccc(OC)c2)c2ccccc21` (stereo unspecified), the INHIBITION is 43.88%. In the case of `COc1cccc(CCC2CCCN(C(=O)c3ccc(OC)o3)C2)c1` (stereo unspecified), the INHIBITION is listed as 38.67%.

`Cc1cc(C(=O)NCCCn2nccc2C2CC2)c(=O)[nH]c1C`: the INHIBITION turned out to be 49.45%.

On to `CC(C)C1CN(Cc2nccn2C(C)C)CCC(=O)N1CC1CC1` (stereo unspecified), for which the INHIBITION was -17.17%.

`CS(=O)(=O)NCCNC(=O)NC1(c2ccc(Cl)cc2)CCC1`: the INHIBITION came to 43.88%. Under `Cc1noc(C(C)C)c1C(=O)NCCC(=O)N1CCCCC1` stands 11.57%; under `CC(C)N(C)C(=O)CSCc1ccc(S(=O)(=O)N(C)C)o1`, 30.34%; under `FC(F)(F)CCc1ccnc(NCc2csc(N3CCOCC3)n2)n1`, -17.11%. With `CC1(C)Oc2ccc(NC(=O)c3ccc(=O)[nH]n3)cc2O1` the figure was 10.43%. With `Cc1cccc(CN2CCOC3(CCCN(CC(=O)N(C)C)C3)C2)n1` (stereo unspecified) the figure was -25.4%; with `CC(C)c1nn(C)c(N(C)C)c1CNCCC(=O)NC1CCCCC1`, 39.72%; with `CN(Cc1nnc(C2CC2)n1C)C1CCN(CCc2ccncc2)C1` (stereo unspecified), -0.45%.

Regarding `CN(C)c1nc2c(c(=O)[nH]1)CCN(C(=O)c1cccc3nccnc13)C2`, the INHIBITION worked out at -16.93%. Under `CC1CN(Cc2nnsc2Cl)CCN1c1nccs1` (stereo unspecified) stands 24.82%; under `CC(C)Cc1noc(CN(C)C2CCS(=O)(=O)C2)n1` (stereo unspecified), -12.52%; under `CC(=O)N1CCCC(C(=O)NCCc2ccc(F)c(Br)c2)C1` (stereo unspecified), 63.17%.

Take `CCn1cnnc1CNC(=O)c1ccc(Cl)cc1F`: the INHIBITION came to 39.32%. Regarding `O=C(NC1CC1)[C@@H]1CCO[C@@H]2CCN(C3CCCC3)C[C@H]21`, the INHIBITION is listed as -0.18%.

Take `Cn1cc(N2C[C@@H]3CN(S(=O)(=O)C4CC4)C[C@@H]3C2=O)cn1`: the INHIBITION is 63.23%. Under `Cc1n[nH]c(C)c1CNC(=O)N(Cc1ccccc1)CC(C)(C)O` stands -16.94%. Take `CC(C)N1C(=O)CN(CCCO)CC1(C)C`: the INHIBITION worked out at -4.81%. Regarding `CSCC(C)(O)CNS(=O)(=O)c1cccc(Cl)c1` (stereo unspecified), the INHIBITION is on record as 56.89%. Under `O=C1CN(C(=O)CNC(CC(F)(F)F)c2ccc(F)cc2)CCN1` (stereo unspecified) stands 7.05%; under `CN1CCC(N(C)C[C@H]2CC[C@@H](Cc3ccc4occc4c3)O2)CC1`, -10.59%; under `COCCN(C)C[C@@H]1CN(C(=O)c2cccc(C(F)(F)F)c2)C[C@@H]1CO`, -20.58%. On to `CCS(=O)(=O)NC1CCCN(Cc2ccn(C)c(=O)c2)C1` (stereo unspecified), for which the INHIBITION is on record as -21.09%. Take `CN(C)C(=O)CN1CC[C@H]2[C@H]1CCN2c1ncccn1`: the INHIBITION is 22.18%. Under `CCSCC(C)NCc1nncn1C1CCCCC1` (stereo unspecified) stands 37.3%; under `c1cc(CN2CCOCC3(C2)CN(Cc2nccs2)CCO3)ccn1` (stereo unspecified), 24.93%. In the case of `Cn1c(CCNc2nccnc2C#N)nc2ccc(F)cc21`, the INHIBITION turned out to be 8.03%. For the molecule `Cc1ccc(N2CC[C@@H]3CN(Cc4cc[nH]n4)C[C@@H]3C2)nn1`, the INHIBITION was determined as 27.95%. Under `CNc1cc(C2CN(Cc3scnc3C)CCO2)nc(C)n1` (stereo unspecified) stands -1.07%; under `CCCc1cc(NCCN2CCNC2=O)n2nccc2n1`, 68.39%; under `CC(C)c1nnc2n1CCN(Cc1csc(-c3cnn(C)c3)n1)C2`, 47.25%. Consider `CCCn1nc2c(cc1=O)CN(Cc1nc(C)c(C)o1)CC2`, for which the INHIBITION turned out to be 44.43%. With `CSCCC(NC(N)=O)C(=O)Nc1ccc(-n2cccn2)nc1` (stereo unspecified), the INHIBITION stood at -0.41%.

On to `COC(=O)N1CCCC(C(=O)NCc2cc3cccc(OC)c3o2)C1` (stereo unspecified), for which the INHIBITION is listed as 33.01%.
